# Marburg entry: qHTS for Inhibitors of binding or entry into cells for Marburg Virus | 6.5% of 18,000 active | Marburg virus pseudotype entry/binding inhibition, cell-based | Potency, µM (highest dose often 49.2 µM), actives largely listed as inhibitors
# Lassa entry: qHTS for Inhibitors of binding or entry into cells for Lassa Virus. Lassa virus pseudotyped entry inhibition, cell-based qHTS. Potency, µM (highest dose often 49.2 µM), hits mostly inhibitors. 4.1% of 18,000 active. AID 720533, 2013
# A number is an active result; – = inactive; ? = inconclusive; · = not tested or not shown; + = active, no number; ! = not active in a repeat; [ ] = dose if it differs, or a comment. Only some compounds are listed: those with a hit (about 8% of all), similar ones and a draw of the others. The call rests on the fitted dose curve; tested in HEK293 cells.
SMILES,Marburg entry,Lassa entry
CCCC=Cc1ccc(CN2C(C)C(=O)N(Cc3cn(CCOCOC)nn3)CCS2(=O)=O)cc1 (stereo not given),–,·
COc1cccc2c1C(=O)c1c(O)c3c(c(O)c1C2=O)C[C@@](O)(C(=O)CO)C[C@@H]3OC1C[C@@H](N)[C@H](O)[C@H](C)O1 (stereo not given in full),0.89µM,?
COC(=O)CN1CN(c2ccccc2)C2(CCN(Cc3ccc4ccccc4c3)CC2)C1=O,?,–
C#CCCCON=C1C[C@@H](O)[C@@H](O)[C@@H]2[C@H]3C(=O)N([C@@H](C)c4ccccc4)C(=O)[C@@H]3CC[C@H]12,?,–[8.59 µM]
CCC1/C=C/C=CCC(C)C(O)[C@@](C)(O)C(=O)C(C)C(O)C(C)C(=O)C(C)C(O)C(C)C=CC(=O)O[C@H]2C(C)C(CC1)O[C@]1(CCC(C)C(CC(C)O)O1)C2C (stereo not given in full),0.079µM,?
CN(C)CCOC(=O)COc1ccc(Cl)cc1,–,–
COC(C)(C)CCCC(C)C/C=C/C(C)=C/C(=O)OC(C)C (stereo not given),–,14.1µM!
C[C@]12O[C@@H]1[C@@H](O)C(Br)=C(CO)[C@@H]2O,–[8.59 µM],–[8.59 µM]
CC1=CC2C(=O)c3cccc(O)c3C(=O)C2C(O)=C1 (stereo not given),–,–
CN(C)c1ccc(-c2nc(Nc3ccncc3)c3ccccc3n2)cc1,?,–
CC(=O)[C@@]1(O)[C@H](O)CC2C3CCC4CC(O)CC[C@]4(C)C3CC[C@@]21C (stereo not given in full),–,–
COc1cccc([C@H]2Oc3ccc(OC)cc3C(=NOC[C@@H](C)[C@H](OCc3ccccc3)C(C)C)[C@H]2O)c1,–[8.59 µM],–[8.59 µM]
O=C(NCCCCc1ccccc1)c1cccc(NC(=O)c2ccccc2)c1,–,–
COc1ccc2c3c([nH]c2c1)C(C)=NCC3,?,–
C=C1c2cccc(C(F)(F)F)c2O[C@H](C(=O)OCC)[C@@H]1CCC(C)C,–,–
CC(C)[C@@]1(NC(=O)[C@H]2CC3c4cccc5[nH]cc(c45)C[C@H]3N(C)C2)O[C@@]2(O)C3CCCN3C(=O)[C@@H](Cc3ccccc3)N2C1=O (stereo not given in full),8.9µM,–
CC(C)NCC(O)c1ccc(O)c(O)c1 (stereo not given),–,–
Oc1ccc2c3c1O[C@H]1c4oc5ccccc5c4C[C@]4(O)[C@H](C2)N(CC2CC2)CC[C@@]314,28µM,28µM
O[C@H]1CN(Cc2cccs2)[C@@H](c2ccccc2)C[C@H]1n1cc(C2CC2)nn1,–,–
C[C@H](N)[C@H](O)c1ccc(O)c(O)c1,5µM,?
CC(=O)O[C@@H]1C[C@@]2(C)C(c3ccoc3)C[C@H]3O[C@]32[C@]2(C)C(=O)C(O)=C3C(C)(C)C(=O)C=C[C@]3(C)C12 (stereo not given in full),8.9µM,8.9µM
C[C@@H]1O[C@@H](O[C@H]2CC[C@]3(C=O)C4CC[C@]5(C)[C@@H](C6=CC(=O)OC6)CC[C@]5(O)[C@@H]4CC[C@]3(O)C2)[C@H](O)[C@H](O)[C@H]1O (stereo not given in full),0.1µM,0.112µM
CC(C)=CCCC(C)=CCN1C(=O)[C@@]2(CC(C)=C[C@@H](COCc3ccccc3)O2)c2ccccc21,–[8.59 µM],–[8.59 µM]
COc1cc(OC)c2c(-c3cccc(/C=C/c4ccc(F)cc4)c3)cc(=O)oc2c1,–,–
CCCC[C@@H](C=O)NC(=O)[C@H](CC(C)C)NC(=O)OCc1ccccc1,?,20µM
SMILES,Marburg entry,Lassa entry
O=C(c1cccs1)N1C[C@@H](O)[C@@H](n2cc(C3CC3)nn2)C[C@@H]1c1ccccc1,–,–
Oc1ccc(OCc2ccccc2)cc1,–,?
CN(C)CCNC(=O)Nc1ccc(N(C)c2ccnc(Nc3ccc(CS(C)(=O)=O)cc3)n2)cc1,–,–
COC[C@H]1O[C@@H]2O[C@@H]1[C@@H](C=Cc1ccccc1)C[C@H]2C,–[8.59 µM],–[8.59 µM]
Cc1ccc(NC2=CC(=O)c3sc(C)nc3C2=O)cc1,4µM,3.5µM
C[C@]12CC[C@H]3[C@@H](CCC4=CC(=O)CC[C@@]43C)[C@@H]1CC[C@H]2O,–,–
C=CCOC(=O)N[C@@H](c1cccc(OC)c1)[C@@H](C)C=CCC(=O)O,–[8.59 µM],–[8.59 µM]
CC1(C)CN(CCc2ccccc2)C(=O)[C@@H]1CC(=O)Nc1ccccc1,–,–
COc1ccc([C@H]2C[C@H](n3cc(C4CC4)nn3)[C@@H](O)CN2C(=O)c2cccs2)cc1,–,–
CC(C)OC(=O)c1cc2c(OCC(O)CNC(C)(C)C)cccc2[nH]1 (stereo not given),35.5µM,–
COC(=O)N[C@@H](C=Cc1ccco1)[C@]1(C(=O)OC)CCCC1=O,–[8.59 µM],–[8.59 µM]
CC(=O)OC[C@H]1O[C@@H](n2ncc(=O)[nH]c2=O)[C@H](OC(C)=O)[C@@H]1OC(C)=O,2µM,1.6µM
OC[C@@H](O)[C@H]1O[C@@H]2O[C@@H](C(Cl)(Cl)Cl)O[C@@H]2[C@H]1O,–,–
CN(Cc1cc(Br)cc(Br)c1N)C1CCCCC1,?,28µM
CNc1nc(-c2ccc(N(C)C)cc2)nc2ccccc12,17.8µM,–
NC[C@@H](O)c1ccc(O)c(O)c1,?,–
CCCCCC(=O)N1C[C@@H](O)[C@H](n2cc(C3CC3)nn2)C[C@H]1c1ccccc1,–,–
COc1cccc(-c2cc3c(c(OC)c2)OCCN(Cc2ccccc2O)C3)n1,–,5.6µM
COC(=O)C1=C2C=CCCN2C(=O)NC1c1ccccc1 (stereo not given),–[8.59 µM],–[8.59 µM]
CC(=O)C1CC[C@H]2C3CC[C@@H]4CC(O)CC[C@@]4(C)C3CC[C@]12C (stereo not given in full),?,–
CCCOC(=O)c1cc(O)c(O)c(O)c1,25µM,–
Cc1c(C(=O)NCCc2ccccn2)cnn1-c1nccc(-c2cccs2)n1,–,–
CS(=O)(=O)Nc1cccc(-c2ccc3c(NC(=O)C4CC4)n[nH]c3c2)c1,3.5µM,·
Nc1nc(-c2ccccn2)c(-c2ccc3ncccc3n2)s1,–,–
c1cc(CN2CCCCC2)cc(OCCCNc2nc3ccccc3s2)c1,15.8µM,?
SMILES,Marburg entry,Lassa entry
O=C1C=C2C=C[C@@H]3C[C@@]2(O1)[C@H]1CCCCN31,14.1µM,?
CN1CCN(CCc2ccc(Cl)c(Cl)c2)CC1,17.8µM!,?
C#CCCCON=C1C[C@@H](O)[C@H](O)[C@H]2[C@@H]3C(=O)N(c4cccc(Oc5ccccc5)c4)C(=O)[C@@H]3CC[C@@H]12,–[8.59 µM],–[8.59 µM]
C=CC[C@@H]1C=C[C@@H](Oc2ccc(OC)cc2)[C@H](CO)O1,–[8.59 µM],–[8.59 µM]
COc1ccc(/C=C/c2cc(OC)cc(=O)o2)cc1,1.8µM,8.9µM
CC(C)=CCCC1(C)C=Cc2c(O)c3c(c(CC=C(C)C)c2O1)OC12C(CC4CC1C(C)(C)OC2(C/C=C(/C)C(=O)O)C4O)C3=O (stereo not given),–,10µM
COc1ccccc1N1CCN(CCCCNC(=O)c2ccc3ccccc3c2)CC1,–,–
COc1cccc([C@@H]2Oc3ccc(Br)cc3C(=O)[C@@H]2OC(=O)N[C@H](C)C2CCCCC2)c1,–[8.59 µM],–[8.59 µM]
CC(C)C[C@H](NC(=O)[C@H](CC(C)C)NC(=O)[C@H](Cc1ccccc1)NC(=O)[C@@H](N)CO)C(=O)N[C@@H](CCCN=C(N)N)C(=O)N[C@@H](CC(N)=O)C(=O)O,–,–
C=CCOC(=O)C(C(C)=O)[C@@H](NC(=O)OC)c1cccc(C(F)(F)F)c1 (stereo not given in full),–[8.59 µM],–[8.59 µM]
CCCCCCCCCC=C[C@@H]1C[C@H]2C=CCO[P@@](=O)(O1)O2,–,–

# Screens: PubChem, National Center for Advancing Translational Sciences (NCATS)
